PubChem BioAssay (NCATS)
Results filed as inconclusive are left out. Entries that show only a call come without a potency. The source made the active and inactive calls. The call rests on the fitted dose curve; in most records, active means well fitted cell-killing curve with a large enough effect; inconclusive means small, poorly fitted or top-dose-only effect, or effect the other way; inactive means flat fitted curve, though single readings scatter.
Potency means the concentration at half of the fitted maximal effect.

The compounds below were run on OV90 (assay: Primary qHTS to identify gynecologic anti-cancer compounds using libraries of approved drugs and bioactive compounds (AID 1345084; further: nearly all actives have a fitted effect of over 55% in size)). Settings: Gynecologic cancer cell panel viability, ATPlite luminescence, 48 h; series mostly up to 57.5 µM.
Procedure, shortened: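 Measured: luminescence after ATPlite addition (15 min, RT). Exposure: 48 h, 37 C, 5% CO2.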
For `N#Cc1ccc(COc2ccc(-c3cccc4nc(NC(=O)C5CC5)nn34)cc2)cn1`, the Potency was “inactive”. `CC(=O)O[C@H]1CC[C@]2(C)[C@H]3CC[C@]4(C)Oc5oc(C)cc(=O)c5C[C@H]4[C@]3(C)CC[C@H]2C1(C)C` was tested, and the Potency was “inactive”. For `CC(=O)CC(=O)Nc1ccc(Cl)c(C(F)(F)F)c1`, the Potency was “inactive”. With `Cc1ccc(-c2c(C(=O)CCl)n(CCCO)c3ncnc(N)c23)cc1` the Potency was “inactive”. In the case of `CC(C)(O)C1Cc2c(ccc(C(=O)CCc3ccccc3)c2O)O1` (centres undefined), the Potency is reported as 11.2 µM (active). `CCn1c(=O)c(-c2ccc(-c3cncs3)cc2Cl)cc2cnc(Nc3ccc(N4CCN(C)CC4)cc3)nc21` was tested, and the Potency was “inactive”. `C=C1C(=O)O[C@H]2CC(=C)[C@H]3CC[C@@](C)(O)[C@@H]3CC12` (some centres undefined) was tested, and the Potency was “inactive”. For `CCNC(=O)C#Cc1ccc2c(C(=Nc3ccc(CN(C)C)cc3)c3ccccc3)c(O)[nH]c2c1`, the Potency was 0.447 µM (active). `CC1(C)CN(C(=O)c2ccc(-c3cccc4nc(NC(=O)C5CC5)nn34)cc2)C1` was tested, and the Potency was “inactive”. `COc1cc(CCO)ccc1O[C@@H]1O[C@H](CO)[C@@H](O)[C@H](O)[C@H]1O` was tested, and the Potency was “inactive”. In the case of `CC(C)c1cccc(C(C)C)c1NC(=O)Nc1ccc(Sc2ccc([N+](=O)[O-])cc2)cc1`, the Potency is reported as “inactive”. In the case of `FC(F)(F)c1ccccc1-c1cc(C(F)(F)F)c2nc(C3=NOC4(CCCCC4)C3)[nH]c2c1`, the Potency is reported as “inactive”. In the case of `C=C1CC[C@@H]2[C@](C)(CO)[C@H](O)CC[C@@]2(C)[C@@H]1CC(=O)C1=CCOC1=O`, the Potency is reported as “inactive”. With `CC(NC(=O)Cc1cc(F)cc(F)c1)C(=O)NC1C(=O)N(C)c2ccccc2-c2ccccc21` (centres undefined) the Potency was “inactive”.
